Six1-Eya2 inh: inhibitors of human Six1/Eya2 interaction. AID 651725. 360,000 tested, 0.56% active. Q15475+O00167. AlphaScreen GST-Six1/His-Eya2 binding, biochemical; hits give low values. activity change, % (test concentration not listed); in the data active = activity change below about -65%; inconclusive = mostly about -30% to -63%
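GST-Six1 + His-Eya2 (5X stock: 250/500 nM); Tris pH 8.0, 300 mM NaCl, 0.05% BSA, 0.02% Tween 20; GSH donor/Ni acceptor beads; 1 h 37 °C dark; AlphaScreen readout.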
PI4K2A inh: blocks human PI4K2A kinase activity; Q9BTU6; purified PI4K2A, ADP-Glo luminescence, 1 h; hits give low values; activity change, negative = inhibition, % at 76.9 µM; 420,000 tested, 0.13% active; AID 1346378; in the data active = activity change below about -50%; inconclusive = mostly about -30% to -49%;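 note: -100% = wells without enzyme as full effect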
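Compounds are screened against recombinant PI4K2A using PI as substrate and ATP, the latter dispensed at 300 microM. Reactions run one hour at ambient temperature before ADP-Glo detection; full inhibition defined by wells lacking enzyme.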
RGS4 inh: blocks human RGS4-accelerated GTP hydrolysis | P49798 | Transcreener GDP fluorescence polarization, RGS4-accelerated GTP hydrolysis | Potency, µM (series often up to 114 µM), for inactives: top-dose activity change, negative = inhibition, actives largely listed as inhibitors | 390,000 tested, 0.039% active | AID 504845; note: potency is the fitted concentration of half-maximal effect; nearly all actives have a fitted effect of over 75% in size
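MLSMR compounds (23 nl, pin-transferred) preincubated 10 min at room temperature with a 500nM (2x) first reagent, then RGS4 at 900nM (2x) plus Transcreener GDP mix added; fluorescence polarization (620/688 nm) read before and after 90 min at 30 °C.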
USP2a inh: inhibitors of human ubiquitin-specific protease USP2a; O75604; USP2 core, Ub-CHOP2 coupled fluorogenic reporter, 485/531; Potency, µM (highest dose often 38.3 µM), for inactives: at the highest dose activity change, negative = inhibition, actives largely listed as inhibitors; 330,000 tested, 0.01% active; AID 463254;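 note: potency is the fitted concentration of half-maximal effect; plate controls were DMSO wells for no effect and full inhibition by NEM control for full effect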
Target sequence (O75604 whole entry, looked up): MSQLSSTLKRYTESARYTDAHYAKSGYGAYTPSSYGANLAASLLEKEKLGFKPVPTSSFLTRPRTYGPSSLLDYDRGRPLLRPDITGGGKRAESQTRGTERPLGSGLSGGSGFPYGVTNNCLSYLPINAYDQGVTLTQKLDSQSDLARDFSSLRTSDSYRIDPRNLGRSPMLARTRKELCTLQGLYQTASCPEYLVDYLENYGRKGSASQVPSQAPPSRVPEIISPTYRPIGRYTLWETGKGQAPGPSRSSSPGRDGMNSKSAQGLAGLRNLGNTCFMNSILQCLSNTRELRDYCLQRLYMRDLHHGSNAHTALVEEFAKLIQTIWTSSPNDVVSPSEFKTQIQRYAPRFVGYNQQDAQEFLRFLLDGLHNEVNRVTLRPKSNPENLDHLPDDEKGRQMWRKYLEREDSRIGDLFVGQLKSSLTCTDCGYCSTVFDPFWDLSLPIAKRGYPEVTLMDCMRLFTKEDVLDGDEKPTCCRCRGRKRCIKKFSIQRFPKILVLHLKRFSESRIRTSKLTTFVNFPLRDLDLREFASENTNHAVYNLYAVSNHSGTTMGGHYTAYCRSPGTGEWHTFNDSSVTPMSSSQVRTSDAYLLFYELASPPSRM
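Deubiquitinase activity read as fluorescence (485/531 nm) after Ub-CHOP2 cleavage activates the enterokinase reporter on its substrate; USP2 core 10nM, Ub-CHOP2 and substrate 25nM each, 30min compound preincubation then 60min RT; data normalized to NEM, curves fitted.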
CtBP-E1A inh: inhibitors of CtBP/E1A interaction | AlphaScreen GST-E1A/His-CtBP binding, 1536-well; hits give low values | 340,000 tested, 0.49% active | AID 651724 | activity change, % (concentration not given with the values); in the data active = activity change below about -65%; inconclusive = mostly about -30% to -63%
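In 5 uL wells, 23 nL compound meets equimolar GST-E1A and His-CtBP (5X stock 125 nM each) for 2 h, 37 °C. Beads (5X, 50 ug/mL) then 1 h, 37 °C, dark.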
Eya2 inh: inhibitors of human Eya2 phosphatase activity; O00167; recombinant Eya2, OMFP fluorescence dephosphorylation (OMFP is methylfluorescein phosphate); Potency, µM (highest dose often 76.9 µM), without a hit: at the top dose activity, negative = inhibition, actives largely listed as inhibitors; 330,000 tested, 0.006% active; AID 488837; note: potency is the fitted concentration of half-maximal effect
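Eya2 protein (added as 0.2 uM solution) was preincubated with compound for 10 min at ambient temperature in 50 mM HEPES pH 7.5, 50 mM NaCl, 5 uM MgCl2, 0.05% BSA, 1 mM DTT. OMFP (added at 50 uM) then reacted 10 min; fluorescence read at 485/525 nm.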
The depositor's hits bear a star; ? = inconclusive; nt = no result shown; ! = not confirmed by another sample; [ ] = another dose, or the depositor's remark. Shown are actives, neighbours in structure and some others; about 0.72% of the full set was active somewhere. Unless noted, calls come from the whole dose curve; as a rule, active = well fitted curve in the direction sought with a large enough effect; inconclusive = small, poorly fitted or top-dose-only effect, or another doubt; inactive = no such curve, though single readings can be large; an effect the other way counts as inactive or inconclusive. Unless noted, % is set by controls: 0 for no effect and ±100 for the full control effect.

SMILES	Six1-Eya2 inh	PI4K2A inh	RGS4 inh	USP2a inh	CtBP-E1A inh	Eya2 inh
CCOc1ccc2noc3c2c1C(=O)c1ccccc1-3	0	-5	-17%	?	3	?
O=S(=O)(O)c1ccc(O)c2cc(Nc3ccccc3)ccc12	-73*	?	?	nt	-29	nt
O=S1(=O)N=C(N(CCO)/N=C/c2ccc(Cl)cc2)c2ccccc21	?	3	20%	5%	nt	2%
CCOC(=O)C1CCN(c2ccc(Cl)nn2)CC1	4	3	11%	0%	4	10%
Oc1ccc2ccccc2c1N=Nc1ccccn1	-84*	-5	-31%	-12%	-73*	-7%
Cc1cccc(OC(=O)CN2C(=O)C3C4CCC(C4)C3C2=O)c1C (stereo unspecified)	2	-85*	7%	0%	3	-3%
O=C(CCS(=O)(=O)c1ccc(F)cc1)Nc1nccs1	12	1	nt	nt	-1	nt
O=C(O)c1ccc(NC2=C/C(=N/S(=O)(=O)c3ccccc3)c3ccccc3C2=O)cc1	?	?	-5%	4%	?	-8%
CC(=O)Oc1ccc2c(c1)Oc1cc(OC(C)=O)ccc1C21OC(=O)c2ccccc21	-82*	7	-30%	?	-28	?
COc1cc(OC)c(NC(=O)Nc2sc3nc4n(c(=O)c3c2C)CCC(C)CC4)cc1Cl (stereo unspecified)	nt	3	-20%	nt	nt	nt
CCOC(=O)C1CCN(c2ccc(-c3cccs3)nn2)CC1	0	-69*	1%	2%	0	9%
CC1CCN(CC2CCN(C(=O)NCc3ccc(F)cc3)CC2)CC1	nt	0	-1%	nt	nt	nt
O=C1OC2(c3ccc(O)cc3Oc3cc(O)ccc32)c2ccccc21	nt	-2	nt	nt	nt	nt
CC(=O)c1ccc(N=Nc2ccc(N(C)C)cc2)cc1	?	-8	0%	1%	-13	-3%
COc1ccc(S(=O)(=O)N2CCC(n3c(C)nc4cccnc43)CC2)cc1Cl	nt	-1	-23%	nt	nt	nt
COc1cccc(CNc2ccc(N3CCCCC3)cc2)c1OC	-66*	-10	?	0%	?	13%
O=C1c2ccccc2-c2nnc(-c3ccc(F)cc3)cc21	1	-23	-21%	1%	-1	-18%
Cc1ccc(-c2cc3c(nn2)-c2ccccc2C3=O)cc1	-14	-63*	12%[11.4 µM]	4%	-19	-14%
Cc1ccc2c(c1C)-c1c(ccc(C)c1C)C(=O)C2=O	?	-3	?	nt	-2	nt
Nc1nc(N)nc(-c2ccccn2)n1	-81*	-8	-13%	0%	-73*	-27%
Cc1nn2c(-c3ccc(S(=O)(=O)N4CCN(CCO)CC4)o3)nnc2c2ccccc12	?	-1	4%	2%	-75*	4%
O=C1C=C(Nc2ccc(O)cc2)C(=O)c2ccccc21	?	-56*	-4%	-3%	-30	-4%
O=C(CSC1=NNC(c2ccccn2)S1)Nc1ccc(C(F)(F)F)cc1 (stereo unspecified)	-91*	7	?	3%	-95*	-5%
O=C(/C(=N\Nc1ccc([N+](=O)[O-])cc1)Sc1nnnn1-c1ccccc1)c1ccccc1	?	-10	-30%	5%	?	9%
CCOC(=O)c1sc(NC(=O)CNCc2ccccn2)c(C(=O)OCC)c1C	?	-10	5%	0%	-71*	-23%
SMILES	Six1-Eya2 inh	PI4K2A inh	RGS4 inh	USP2a inh	CtBP-E1A inh	Eya2 inh
O=C(O)CCNc1ccc(NCCC(=O)O)c2c1C(=O)c1ccccc1C2=O	-85*	-30	-126%	11%	nt	-12%
CCOC(=O)c1sc2nccc(N(C)C)c2c1N=CN(C)C	7	-10	-33%	0%	-6	-5%
COc1ccccc1CCNC(=O)C(=O)NCC(c1ccc2c(c1)OCO2)N1CCOCC1 (stereo unspecified)	nt	2	-6%	nt	nt	nt
CCOc1ccc(CCNS(=O)(=O)c2c(C)nc3sc(C)cn3c2=O)cc1OCC	nt	0	0%	nt	nt	nt
Cc1ccc(NC(=O)CSCC(=O)N(C)Cc2c(F)cccc2Cl)cc1	0	3	nt	nt	0	nt
O=[N+]([O-])c1cc(Cl)c2cccnc2c1O	-81*	-17	2%	2%	-91*	-15%
O=C(CSc1nc2ccccc2nc1Cc1ccc(Cl)cc1)N1CCCc2ccccc21	nt	-15	8%	nt	nt	nt
Cc1nc2cccc(C(=O)Oc3ccc([N+](=O)[O-])cc3)c2o1	-82*	3	8%	0%	-15	-24%
NC(=S)NN=Cc1nccc2c(C(F)(F)C(F)(F)C(F)(F)F)cccc12	-19	-14	nt	nt	16	nt
CC(C)C(C(=O)O)N1C(=O)/C(=C/C=C/c2ccco2)SC1=S (stereo unspecified)	-69*	-30	?	?	6	1%
O=C(CCc1ccc(S(=O)(=O)N2CCOCC2)cc1)N/N=C/c1ccc(O)c(O)c1O	-68*	-7	?	6%	-73*	9%
CC(=O)NCCNc1nc2cc(-c3ccc4c(ccn4C)c3)sc2c(=O)n1C	-6	-3	nt	nt	1	nt
CN(C)c1ccc(-c2[nH][nH]c(=O)c2NC(=O)c2ccc3ccccc3n2)cc1	-6	-65*	nt	nt	-23	nt
CCN(CC)S(=O)(=O)c1ccc2c(c1)c(=O)c(C(=O)N1CCN(c3cc(Cl)ccc3C)CC1)cn2C	nt	7	-53%	nt	nt	nt
NS(=O)(=O)c1cccc2cccnc12	-4	6	14%	-1%	4	-7%
O=C(Nc1nc(-c2ccccn2)cs1)C1COc2ccccc2O1 (stereo unspecified)	-91*	-4	21%	-8%	?	-4%
COc1ccc(C(=O)Nc2cccc(-c3nnc(-c4ccco4)o3)c2)cc1	?	3	-27%	2%	?	-15%
C=C(C)CNC(=S)N=Nc1c(O)[nH]c2ccc([N+](=O)[O-])cc12	?	1	-34%	0%	-12	0%
Oc1ccc2ccccc2c1N=Nc1ccccc1F	-88*	3	0%	1%	?	6%
Cc1c(-c2ccccc2)nc2ccccc2c1C(=O)Oc1ccc([N+](=O)[O-])cc1	-12	4	-19%	4%	-21	-12%
Cc1cnc(C=NNC(N)=S)c2cccc(N)c12	-79*	-25	?	nt	-2	nt
O=C(NN=Cc1c(O)ccc2ccccc12)c1ccncc1	-89*	1	?	nt	?	nt
